Test results as given in ChEMBL document CHEMBL3988442, “University of Dundee, Small-Polar-MMV Screening Library” (2021).
Out of some 48,000 compounds screened, about 13,000 (27%) showed an effect of 50% or more. The list shows a part of the results.

Test system: Wolbachia pipientis
Test: Anti-Wolbachia Cell-Based Screen
Type: functional
Set-up: scale not given: in the data most compounds retested in dose-response had high values
Conditions: 5 µM

SMILES	Percent Effect
CC(C)N1CCCC(C(=O)N2CCN(c3cccc(C(=O)O)c3)CC2)C1 (stereo not given)	107.1%
CCSc1ncc(-c2nccn2CCN(C)C)cn1	-18.01%
CSc1cc2c(cc1NC(=O)N(C)Cc1ccncc1)OCCO2	-3.541%
CNC(=O)[C@@]12CCO[C@@H]1CCN(Cc1ccc3c(c1)OCO3)C2.O=C(O)C(F)(F)F	92.17%
Cc1nc(CNC(C)c2cccc(N3CCCC3=O)c2)cs1.Cl (stereo not given)	-6.766%
CSCC(C)(O)CNc1ncccc1C(F)(F)F (stereo not given)	8.156%
Cc1cc(C2CCCN2CCCc2nc3ccccc3o2)on1 (stereo not given)	8.097%
CC(C)NC(=O)C1CN(C(=O)N2CCCC2)CC12CCOCC2 (stereo not given)	-8.761%
CCn1cnnc1CNC(=O)C1CCCN(Cc2cccc(F)c2)C1 (stereo not given)	3.888%
Cn1ccc2c(C(=O)N3CCC(C(N)=O)CC3)cccc21	2.253%
O=C(c1[nH]nc(C2CC2)c1Cl)N1CCN(S(=O)(=O)c2ccccc2)CC1	-6.506%
Cc1nc(CN2CCC(CNC(=O)Nc3ccccc3)CC2)oc1C	-9.889%
O=c1[nH]nc(CNc2ncc(Cl)cn2)[nH]1	-6.867%
CCOc1nnc(CN2CCOC(CNc3cccnn3)C2)s1 (stereo not given)	-8.583%
O=C(O)C(F)(F)F.O=C(O)C(F)(F)F.c1cncc(CN2CCCn3nnc(COCC4CC4)c3C2)c1	-24.42%
O[C@@H]1CN(CC2=Cc3cc(Cl)ccc3OC2)CC[C@H]1N1CCCCCC1	0.906%
CCn1ccnc1CN1CCCC(CO)(Cc2cccc(Cl)c2)C1 (stereo not given)	-3.247%
Cc1nc(C)n(CC2CCCN2CCCc2ccccc2)n1 (stereo not given)	-4.599%
Cc1cc(C)n(CC(=O)NC2CCCCNC2=O)n1 (stereo not given)	-5.953%
CS(=O)(=O)N1Cc2ccccc2CC2(CCN(Cc3ccccc3)C2)C1 (stereo not given)	126.9%
CCc1nc(C)sc1CN1C[C@@H](C)[C@@](C)(O)C1	98.2%
Cc1cc(N2CCOC(C(F)(F)F)C2)nc(-c2ccccc2O)n1 (stereo not given)	0.367%
COc1c(C2CCCN2C(=O)c2cc(C3CC3)on2)c(C)nn1C (stereo not given)	-11.04%
O=C(NC1CCC1)[C@H]1CCS(=O)(=O)[C@@H]2CN(CCc3ccccc3)C[C@H]12.O=C(O)C(F)(F)F	0.08141%
O=C(c1cncc(N2CCC3(CCCNC3)C2)n1)N1CCCC1 (stereo not given)	43.3%

SMILES	Percent Effect
O=C(Cc1ccsc1)N1C[C@@H]2COC[C@]2(COc2cccnc2)C1	95.21%
Cc1nc2cc(C(=O)N3C[C@@H](NS(C)(=O)=O)[C@H](C(C)C)C3)ccc2[nH]1	-4.009%
CN1C[C@@H](NC(=O)C2CC2)C[C@H]1c1nc(-c2cnccn2)no1	-3.142%
CN(C)CCN1CCOCC2(CCN(Cc3ccc[nH]3)CC2)C1.O=C(O)C(F)(F)F.O=C(O)C(F)(F)F.O=C(O)C(F)(F)F	-10.04%
CC(=O)c1cc(CN2CCCC2c2nc3ccc(C)cc3[nH]2)cs1 (stereo not given)	-31.75%
COc1ccc([C@@H](C)n2ccnc2-c2cc3n(n2)CCCNC3)cc1	-13.97%
Cc1occc1C(=O)NC1CCN(C(=O)Nc2cccnc2)CC1	26.57%
CCSc1cc(C(=O)NC(C)c2cccc(N3CCOC3=O)c2)ccn1 (stereo not given)	-4.217%
Cn1ncc2c(=O)[nH]c(CN3CCCC3Cc3ccccc3)nc21 (stereo not given)	-2.22%
CCc1noc(C(C)N2CCC(NS(=O)(=O)c3ccccc3)CC2)n1 (stereo not given)	-5.336%
O=C(c1ccco1)N1CC[C@@H]2O[C@@H](COCC3CCOCC3)CC[C@@H]21	-0.1018%
CC(C(=O)N1CCc2sccc2C1)N1CCC(S(N)(=O)=O)CC1 (stereo not given)	4.951%
Cn1cccc1C(=O)N1CC[C@H]2[C@H]1CCN2CC1CCOCC1.O=C(O)C(F)(F)F	-12.52%
COC[C@]12COC[C@H]1CN(C(=O)C1CC(F)(F)C1)C2	-2.486%
Cc1ccc(C(=O)N2CCC(n3cc(CN)nn3)CC2)cc1F	8.756%
CN1CCCN(C(=O)c2cnsn2)c2cc(Cl)ccc21	103.8%
CNC(=O)c1ccnc(CC2COc3c(cccc3OC)C2)c1 (stereo not given)	100.6%
Nc1nc2c(c(NCc3ccc(C(=O)N4CCCC4)cc3)n1)CCCC2	-8.867%
Cc1nc(C2CCCN(C(=O)c3ccoc3)C2)no1 (stereo not given)	101.5%
CN(Cc1cc2n(n1)CCNC2)Cc1noc(C2CCC2)n1	-1.079%
COCC(O)CN(C)c1ccnc2cc(F)ccc12 (stereo not given)	83.56%
c1ccc(Oc2ccc(CNCC3CNc4ccnn4C3)cn2)cc1 (stereo not given)	117.1%
O=C(c1cc2c(s1)CCC2)N1CCCC1Cn1cccn1 (stereo not given)	111%
O=C1NCc2ccccc2CC12CCCN(CCCc1ccccc1)C2 (stereo not given)	107.4%
O=C(CCCOc1ccccc1Cl)N1CCCC(n2cncn2)C1 (stereo not given)	20.25%

SMILES	Percent Effect
Cc1ncsc1C(=O)NCCCN1CCCCCC1=O	91.19%
CCN(Cc1noc(CC(C)C)n1)Cc1ccccc1C	1.611%
Cc1cnc(C(=O)N2CCCC(n3cncn3)C2)cn1 (stereo not given)	95.37%
CC(=O)N1Cc2nccn2CC(CNC(=O)c2ccnnc2)C1 (stereo not given)	-11.54%
CN(C)[C@H]1CN(C(=O)c2ccc3sc4c(c3c2)CCNC4=O)C[C@@H]1O	13.68%
CC(C)CN1CCCC12CCN(c1nncs1)C2.O=C(O)C(F)(F)F (stereo not given)	16.12%
Cc1cnc(C(=O)N2CCC3(CC2)CC(c2ccncc2)C(=O)N3)cn1 (stereo not given)	-2.987%
CC(O)CN1CCN(C(=O)c2ccc(N(C)C)nn2)CC1 (stereo not given)	2.216%
O=C(c1ncncc1Cl)N1CCC2(CCCC2)CC1	-11.62%
Cc1ccc(NC(=O)N2CCCN(C(N)=O)CC2)s1	-6.622%
Cc1cccc(CN2CC[C@H]3O[C@H](C(=O)Nc4cnccn4)CC[C@H]32)n1.O=C(O)C(F)(F)F.O=C(O)C(F)(F)F	108.3%
CC(C)c1nccn1C1CCCN(C(=O)c2ccc3[nH]nnc3c2)C1 (stereo not given)	-9.073%
CCC(=O)N1CCc2onc(CNS(C)(=O)=O)c2C1	86.89%
COc1cc2c(cc1OC)C(=O)C(Sc1nnc(C)o1)C2 (stereo not given)	89.14%
Cc1cc(CNc2ccc(CC(=O)N(C)c3ccccc3)cc2)no1	-7.262%
CC(=O)N1CCO[C@@H]2CN(Cc3ccccc3F)C[C@@H]2C1.O=C(O)C(F)(F)F	102.5%
NC(=O)C(CNC(=O)Cc1ccsc1)Cc1ccc(F)cc1 (stereo not given)	90.7%
Cc1cc(CN(C)C(=O)c2ccc(Cl)c(S(C)(=O)=O)c2)no1	-0.7928%
CCCN1CCCN(CCCOc2cccc(C#N)c2)CC1	7.264%
CCOc1ccc(S(=O)(=O)NCCc2ccc(N(C)C)cc2)cc1F	9.493%
CCOc1ncccc1C(=O)NC1CC(=O)N(CC(F)(F)F)C1 (stereo not given)	-4.406%
c1ccc(NCc2cccc(OCCN3CCOCC3)c2)nc1	9.722%
O=C(c1ccc(Cl)s1)N1CC(c2nc(-c3ccc[nH]c3=O)no2)C1	-1.237%
O=C(NCC(c1ccc(F)cc1)N1CCOCC1)Nc1cn[nH]c1 (stereo not given)	114.1%
COc1ccc(CN2C[C@H](OCC3CCOCC3)[C@H]3COC[C@H]32)cc1.O=C(O)C(F)(F)F	2.727%

SMILES	Percent Effect
CCN(CC1CCCO1)C(=O)Nc1cc(OC)c(OC)cc1C (stereo not given)	1.885%
COCCN(CCOC)C(=O)c1cc(F)cc2[nH]cnc12	18.56%
CO[C@H]1CC[C@H]2[C@H]1OCCN2C(=O)CCOc1ccccc1	104.1%
Cc1ccc(F)cc1S(=O)(=O)N(C)CC(N)=O	2.56%
O=C(c1coc2ccccc12)N1CCCC(O)(CO)CC1 (stereo not given)	-11.92%
O=C(N[C@@H]1CN(Cc2cccc(F)c2)C[C@H]1O)c1cscn1	114.1%
CS(=O)(=O)N1CCC2(CC1)CC(Oc1ccccn1)CO2.O=C(O)C(F)(F)F (stereo not given)	10.24%
COCc1nc2cc(NCc3nc(C)cs3)ccc2o1	14.28%
Cc1ccc2c(n1)N(CCN(C)C)CCN(C(=O)c1cscn1)C2.O=C(O)C(F)(F)F.O=C(O)C(F)(F)F	28.27%
O=C1OC2(CCN(C3CCCOC3)CC2)CN1CCc1ccccc1 (stereo not given)	0.1893%
COc1ccc(C(=O)NC2CC2)c(OC2CCN(CCCSC)CC2)c1	-3.444%
Cc1cnn(C(C)C2CC2)c1NC(=O)c1ncccc1O (stereo not given)	16.76%
COc1cc(C)nc(N2CCN(C(C)c3nc(C4CC4)no3)CC2)n1 (stereo not given)	4.237%
O=C(CN1CCCC1Cn1cncn1)NCCOc1ccccc1 (stereo not given)	108.3%
Cc1ccc(C2COCCN2C(=O)c2ccc(CN(C)C)cc2)o1 (stereo not given)	-6.944%
CC(C)(O)c1cc(CC2(NCc3ccco3)COC2)no1	-7.158%
COCC1CN(C(=O)c2cccn2C)Cc2c1cnn2CC1CC1.O=C(O)C(F)(F)F (stereo not given)	4.422%
O=C(c1cc(C2CCCCN2C(=O)C2CCC2)n[nH]1)N1CCOCC1 (stereo not given)	97.85%
CCCN(Cc1nc2ccccc2[nH]1)Cc1ccccc1OC	-7.618%
CC(=O)Nc1nc(C(=O)N2CCCC2Cn2cc(C)cn2)cs1 (stereo not given)	-2.697%
COc1ncccc1C(=O)N1CC(c2nc(-c3ccccn3)no2)C1	-3.614%
Cn1cc(C(=O)N2CC[C@@H]3[C@@H]2CCN3Cc2cccc(C#N)c2)cn1.O=C(O)C(F)(F)F	-1.669%
O=C(NCc1ccccc1CN1CCOCC1)c1ccc(Br)cc1F	-0.3449%
O=C(CNC(Cn1cccn1)c1ccccc1)Nc1cnccn1 (stereo not given)	104.7%
COc1cccc(N2Cc3nc(=O)[nH]n3C2=O)c1	-15.51%
